# Data taken from PubChem BioAssay (Tox21).
# Unmarked numbers belong to inactive results. Records with an inconclusive call do not appear. Entries that show only a call come without a potency. Active and inactive are the calls of the source. Calls follow the shape of the full dose curve.
# Legend:
# [1] = biological target: Acetylcholinesterase (Homo sapiens) (UniProt P22303); test: Acetylcholinesterase (AChE) small molecule antagonists: colormetric cell-based qHTS assay (AID 1347395); also: nearly all actives have a fitted effect of over 30% in size
# Sequence of Acetylcholinesterase (Homo sapiens) (P22303 whole entry, looked up): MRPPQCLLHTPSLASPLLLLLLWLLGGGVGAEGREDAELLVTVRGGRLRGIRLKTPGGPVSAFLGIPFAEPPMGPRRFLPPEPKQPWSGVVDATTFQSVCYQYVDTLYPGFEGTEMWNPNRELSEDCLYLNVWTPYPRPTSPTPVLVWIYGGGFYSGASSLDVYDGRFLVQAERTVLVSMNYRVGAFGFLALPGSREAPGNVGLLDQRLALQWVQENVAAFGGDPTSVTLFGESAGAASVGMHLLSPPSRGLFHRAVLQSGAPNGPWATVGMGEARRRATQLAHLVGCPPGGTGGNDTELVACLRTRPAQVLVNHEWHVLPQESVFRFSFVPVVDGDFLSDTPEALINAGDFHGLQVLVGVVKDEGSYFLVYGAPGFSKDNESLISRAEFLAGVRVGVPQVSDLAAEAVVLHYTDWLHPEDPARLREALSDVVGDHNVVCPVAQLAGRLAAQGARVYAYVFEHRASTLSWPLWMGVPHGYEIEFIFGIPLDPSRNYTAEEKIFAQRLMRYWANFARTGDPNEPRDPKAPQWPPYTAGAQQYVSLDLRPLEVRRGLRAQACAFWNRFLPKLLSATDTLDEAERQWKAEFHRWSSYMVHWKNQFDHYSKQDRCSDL
# Summary of the method: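 Colorimetric read-out: DTNB detects thiocholine released when cellular AChE in SH-SY5Y cells hydrolyses acetylthiocholine. Cells attached overnight, received compound for 30 min at 37 C, then substrate mix for 90 min at 37 C.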
# [2] = biological target: Acetylcholinesterase (Homo sapiens) (UniProt P22303); test: Acetylcholinesterase (AChE) small molecule antagonists: enzyme-based qHTS assay (AID 1347397); conditions: Potency: AChE enzyme activity inhibition; outcome: AChE enzyme activity inhibition; also: nearly all actives have a fitted effect of over 55% in size
# Summary of the method: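 Human recombinant acetylcholinesterase; substrate acetylthiocholine; thiocholine quantified with DTNB (colorimetric). Compound preincubation 30 min RT; reaction 10 min RT.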
# [3] = biological target: Acetylcholinesterase (Homo sapiens) (UniProt P22303); test: Acetylcholinesterase (AChE) small molecule antagonists: enzyme-based qHTS assay with human liver microsomes (AID 1347399); conditions: Potency: qHTS inhibition; outcome: qHTS inhibition; also: nearly all actives have a fitted effect of over 60% in size
# Summary of the method: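 Recombinant human AChE (50 mU/mL in the enzyme mix) and human liver microsomes (0.25 mg/mL final) were preincubated with compound and NADPH (0.25 mg/mL final) for 30 min at 37 C. Acetylthiocholine/DTNB was then added; thiocholine was read colorimetrically after 10 min at room temperature.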
# Potency is read from the fitted curve at half-maximal effect.
smiles,measurement,setting,value
O=C1NC(=O)c2cccc3cccc1c23,Potency,[1],39.9 µM (active)
same,Potency,[2],inactive
same,Potency,[3],inactive
O=C1[C@H]2CCCC[C@H]2C(=O)N1CCCCN1CCN(c2nsc3ccccc23)CC1,Potency,[1],inactive
same,Potency,[2],inactive
same,Potency,[3],inactive
Nc1ccc(N=Nc2ccccc2)c(N)c1,Potency,[1],inactive
same,Potency,[2],inactive
same,Potency,[3],inactive
c1ccc(-c2nc[nH]c2-c2ccccc2)cc1,Potency,[1],inactive
same,Potency,[2],inactive
same,Potency,[3],inactive
CC(C)C[P+](C)(CC(C)C)CC(C)C,Potency,[1],40.2 µM (active)
same,Potency,[2],inactive
same,Potency,[3],inactive
CC(C)NCC(O)c1ccc2ccccc2c1 (centres undefined),Potency,[1],inactive
same,Potency,[2],inactive
same,Potency,[3],inactive
CSc1ccc(Oc2ccc(S(N)(=O)=O)cc2CN(C)C)cc1C,Potency,[1],inactive
same,Potency,[2],inactive
same,Potency,[3],inactive
NC(=O)NC1N=C([O][Al])NC1=O (centres undefined),Potency,[1],inactive
same,Potency,[2],inactive
same,Potency,[3],inactive
NC1[C@H]2CN(c3nc4c(cc3F)c(=O)c(C(=O)O)cn4-c3ccc(F)cc3F)C[C@@H]12 (some centres undefined),outcome,[1],inactive
same,outcome,[2],inactive
same,outcome,[3],inactive
O=S(=O)(O)SSS(=O)(=O)O,Potency,[1],71 µM (active)
same,Potency,[2],71 µM (active)
same,Potency,[3],71 µM (active)
OCCN1CCN(CC/C=C2/c3ccccc3Sc3ccc(C(F)(F)F)cc32)CC1,Potency,[1],inactive
same,Potency,[2],inactive
same,Potency,[3],inactive
COCC(=O)O[C@]1(CCN(C)CCCc2nc3ccccc3[nH]2)CCc2cc(F)ccc2[C@@H]1C(C)C,Potency,[1],inactive
same,Potency,[2],inactive
same,Potency,[3],inactive
OCCN1CCN(CCCN2c3ccccc3Sc3ccc(C(F)(F)F)cc32)CC1,Potency,[1],inactive
same,Potency,[2],inactive
same,Potency,[3],inactive
CCN(CC)CCOC(=O)C(Cc1cccc2ccccc12)CC1CCCO1 (centres undefined),Potency,[1],inactive
same,Potency,[2],inactive
same,Potency,[3],inactive
CNCCO,Potency,[1],inactive
same,Potency,[2],inactive
same,Potency,[3],inactive
CCCCCCCCCCCCSCCOCCO,Potency,[1],inactive
same,Potency,[2],inactive
same,Potency,[3],inactive
CCC(C)CCCC(C)(C)O (centres undefined),Potency,[1],inactive
same,Potency,[2],inactive
same,Potency,[3],inactive
C[C@@H]1CN(c2c(F)c(F)c3c(=O)c(C(=O)O)cn(C4CC4)c3c2F)C[C@H](C)N1,"activity, negative = inhibition",[1],-2.8% [at 23.6 µM]
same,"activity change, negative = inhibition",[2],-0.831% [at 23.6 µM]
same,"activity change, negative = inhibition",[3],-1.43% [at 23.6 µM]
CCCCCCCCCCCCN(CCO)CCO,Potency,[1],inactive
same,Potency,[2],inactive
same,Potency,[3],inactive
CS(=O)(=O)c1ccc(-c2cn3ccccc3n2)cc1,Potency,[1],inactive
same,Potency,[2],inactive
same,Potency,[3],inactive
CSc1ccc(C(=O)c2[nH]c(=O)[nH]c2C)cc1,Potency,[1],inactive
same,Potency,[2],inactive
same,Potency,[3],inactive
CC(C(O)c1ccc(O)cc1)N1CCC(Cc2ccccc2)CC1 (centres undefined),Potency,[1],inactive
same,Potency,[2],inactive
same,Potency,[3],inactive
CCc1nn(CCCN2CCN(c3cccc(Cl)c3)CC2)c(=O)n1CCOc1ccccc1,Potency,[1],inactive
same,Potency,[2],inactive
same,Potency,[3],inactive
